Laboratory results reported in PubChem BioAssay AID1159580 (chemical genetic matrix, 2015).
Several values for one entry are separate records, joined by “and”; a condition that tells them apart may be missing. Equal entries are not always repeated. Hit rate of the full screen: of about 5,500 compounds, about 2,000 (36%) were called active. Another 18% or so got no clear call; they are omitted. Cut-off read from the data, not from the text of the source: active = normalized growth mostly below about 0.91 (no sharp cut-off); inconclusive = no clear call, values can overlap the other calls; inactive = mostly above about 0.92. The list shows a part of the results.

Test: chemical genetic growth profiling, strain panel (AID 1159580);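 note: tested at 20 µM; growth read once vehicle control cultures reached saturation at 30 °C; 1 = growth at the plate median or of vehicle wells; lower values mean less growth of the strain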
Details: S. cerevisiae deletion strains, growth OD
[1] = locus YGR078C, strain PAC10, hits give low values
[2] = locus YGR229C, strain SMI1, hits give low values
[3] = locus YJR075W, strain HOC1, hits give low values
[4] = locus YAL013W, strain DEP1, hits give low values
[5] = locus YBR229C, strain ROT2, hits give low values
[6] = locus YDL101C, strain DUN1, hits give low values
[7] = locus YDR150W, strain NUM1, hits give low values
[8] = locus YEL061C, strain CIN8, hits give low values
[9] = locus YHR030C, strain SLT2, hits give low values
[10] = locus YJR043C, strain POL32, hits give low values
[11] = locus YLR039C, strain RIC1, hits give low values
[12] = locus YLR262C, strain YPT6, hits give low values
[13] = locus YMR263W, strain SAP30, hits give low values
[14] = locus YPL055C, strain LGE1, hits give low values
[15] = locus YPL241C, strain CIN2, hits give low values

Measured: normalized growth

NC1C=CC=C(C(=O)O)C1 (stereo not given)
inactive: locus YAL040C, strain CLN3, hits give low values 0.969 | locus YCL061C, strain MRC1 (second series), hits give low values 0.989 | locus YER002W, strain NOP16, hits give low values 0.992 | [1] 1 | [2] 0.999 | [3] 0.994 | locus YNL175C, strain NOP13, hits give low values 0.995 | locus YNL197C, strain WHI3, hits give low values 0.979 | locus YNL224C, strain SQS1, hits give low values 1 | locus YOR083W, strain WHI5 (second series), hits give low values 0.986

Fc1cc2n[nH]nc2cc1Cl
inactive: [4] 1 | [5] 0.989 | [6] 0.97 | [7] 0.919 | [8] 0.992 | [1] 0.972 | [9] 0.977 | locus YHR087W, strain rtc3, hits give low values 0.997 | [10] 0.997 | [3] 0.958 | [11] 1.06 | locus YLR058C, strain SHM2 (second series), hits give low values 0.978 | locus YLR085C, strain ARP6, hits give low values 0.94 | [12] 1.06 | locus YML094W, strain GIM5, hits give low values 0.979 | locus YMR219W, strain ESC1, hits give low values 0.985 | [13] 0.931 | locus YNL153C, strain GIM3, hits give low values 0.995 | locus YNL298W, strain CLA4 (second series), hits give low values 0.977 | locus YNL322C, strain KRE1, hits give low values 0.974 | locus YNR030W, strain Alg12, hits give low values 0.993 | [14] 0.931 | [15] 0.978 | locus YPR135W, strain CTF4, hits give low values 0.945

CC(=O)O[C@H]1C[C@@H](OC(C)=O)C(C)(C)C2C[C@@H](OC(C)=O)[C@@]3(C)C4=CC(=O)O[C@@H](c5ccoc5)[C@]4(C)CCC3[C@]21C (stereo not given in full)
inactive: [4] 1.01 | locus YAL021C, strain ccr4, hits give low values 1.02 | locus YAL026C, strain drs2, hits give low values 1 | locus YAL030W, strain snc1, hits give low values 0.998 | locus YBL061C, strain skt5, hits give low values 0.997 | locus YBR009C, strain hhf1, hits give low values 0.99 | locus YBR021W, strain FUR4, hits give low values 0.993 | locus YBR023C, strain chs3, hits give low values 0.982 | locus YBR171W, strain sec66, hits give low values 1 | [5] 1 | locus YBR231C, strain swc5, hits give low values 0.989 | locus YBR279W, strain paf1, hits give low values 1 | locus YCL011C, strain gbp2, hits give low values 1 | locus YCL016C, strain dcc1, hits give low values 0.997 | locus YCL029C, strain bik1, hits give low values 1 | locus YCL061C, strain MRC1, hits give low values 0.994 | locus YCL069W, strain vba3, hits give low values 1.01 | locus YCR088W, strain abp1, hits give low values 0.999 | locus YDL005C, strain med2, hits give low values 0.989 | locus YDL035C, strain GPR1, hits give low values 1.01 | locus YDL040C, strain nat1, hits give low values 0.983 | locus YDL074C, strain BRE1, hits give low values 0.993 | [6] 1 | locus YDL185W, strain tfp1, hits give low values 1.01 | locus YDL192W, strain arf1, hits give low values 1 | locus YDR001C, strain nth1, hits give low values 1 | locus YDR069C, strain doa4, hits give low values 0.983 | locus YDR101C, strain arx1, hits give low values 1 | locus YDR137W, strain rgp1, hits give low values 0.998 | [7] 1.01 | locus YDR159W, strain sac3, hits give low values 0.968 | locus YDR162C, strain NBP2, hits give low values 1.03 | locus YDR195W, strain ref2 0.961 | locus YDR297W, strain sur2, hits give low values 1 | locus YDR318W, strain mcm21, hits give low values 1 | locus YDR334W, strain swr1, hits give low values 0.997 | locus YDR335W, strain msn5, hits give low values 1 | locus YDR388W, hits give low values 0.999 | locus YDR392W, strain spt3, hits give low values 0.963 | locus YDR502C, strain sam2, hits give low values 0.98 | locus YEL003W, strain gim4, hits give low values 1.01 | locus YEL037C, strain rad23, hits give low values 1.02 | locus YEL061C, strain CIN8 (second series), hits give low values 1 | [8] 0.997 | locus YER015W, strain faa2, hits give low values 0.998 | locus YER016W, strain bim1, hits give low values 0.991 | locus YER110C, hits give low values 0.997 | locus YER111C, strain swi4, hits give low values 1 | locus YER155C, strain BEM2 (second series), hits give low values 0.975 | locus YER155C, strain BEM2, hits give low values 0.995 | locus YER167W, strain BCK2, hits give low values 1.01 | locus YFR010W, strain ubp6, hits give low values 1.01 | locus YGL078C, strain dbp3, hits give low values 1.01 | locus YGL086W, strain mad1, hits give low values 0.985 | locus YGL167C, strain pmr1, hits give low values 0.996 | locus YGL173C, strain kem1, hits give low values 1 | locus YGL227W, strain vid30, hits give low values 0.998 | locus YGL240W, strain doc1, hits give low values 0.973 | locus YGL248W, strain PDE1, hits give low values 1 | locus YGL253W, strain hxk2, hits give low values 1.01 | [1] 1.01 | locus YGR135W, strain pre9, hits give low values 0.992 | [2] 1.05 | locus YGR252W, strain gcn5, hits give low values 0.922 | locus YHR013C, strain ard1, hits give low values 0.987 | locus YHR027C, strain rpn1, hits give low values 0.994 | [9] 1.01 and 0.97 | locus YHR079C, strain IRE1 (second series), hits give low values 1 | locus YHR079C, strain IRE1, hits give low values 0.982 | locus YHR094C, strain hxt1, hits give low values 1 | locus YHR129C, strain ARP1, hits give low values 1.01 | locus YHR142W, strain chs7, hits give low values 1.03 | locus YHR200W, strain rpn10, hits give low values 0.993 | locus YIL066C, strain RNR3, hits give low values 1.01 | locus YIL073C, strain SPO22, hits give low values 1.03 | locus YIL125W, strain kgd1, hits give low values 0.995 | locus YIR030C, strain dcg1, hits give low values 0.998 | locus YJL092W, strain hpr5, hits give low values 1.01 | locus YJL095W, strain BCK1 (second series), hits give low values 1 | locus YJL095W, strain BCK1, hits give low values 1.01 and 0.953 | locus YJL115W, strain asf1, hits give low values 0.999 | locus YJL129C, strain trk1, hits give low values 1.01 | locus YJL134W, strain LCB3, hits give low values 1.01 | locus YJL154C, strain vps35, hits give low values 0.999 | locus YJL164C, strain tpk1, hits give low values 1 | locus YJL166W, strain qcr8, hits give low values 0.994 | locus YJL168C, strain set2, hits give low values 0.994 | locus YJL187C, strain SWE1 (second series), hits give low values 1.01 | locus YJL187C, strain SWE1, hits give low values 0.997 | [10] 1.01 | locus YJR066W, strain TOR1, hits give low values 0.941 | locus YKL009W, strain mrt4, hits give low values 0.99 | locus YKL068W, hits give low values 1.01 | locus YKL085W, strain MDH1 (second series), hits give low values 0.991 | locus YKL085W, strain MDH1, hits give low values 0.991 | locus YKL160W, strain elf1, hits give low values 0.995 | locus YKR001C, strain vps1, hits give low values 0.992 | locus YKR026C, strain gcn3, hits give low values 1.01 | locus YKR091W, strain srl3, hits give low values 1 | locus YLL001W, strain dnm1, hits give low values 1.02 | locus YLL026W, hits give low values 0.998 | locus YLL041C, strain sdh2, hits give low values 1 | locus YLR027C, strain aat2, hits give low values 0.982 | [11] 1.05 | locus YLR058C, strain SHM2, hits give low values 1.01 | locus YLR102C, strain apc9, hits give low values 0.989 | locus YLR113W, strain HOG1, hits give low values 1.03 | locus YLR221C, strain rsa3, hits give low values 0.989 | locus YLR258W, strain gsy2, hits give low values 0.978 | locus YLR262C, strain YPT6 (second series), hits give low values 0.983 | [12] 1.09 | locus YLR268W, strain sec22, hits give low values 1.01 | locus YLR320W, strain mms22, hits give low values 0.977 | locus YLR330W, strain CHS5, hits give low values 1.01 | locus YLR342W, strain FKS1, hits give low values 0.991 | locus YLR357W, strain rsc2, hits give low values 0.994 | locus YLR370C, strain arc18, hits give low values 1 | locus YLR371W, strain rom2, hits give low values 0.995 | locus YLR384C, strain iki3, hits give low values 0.977 | locus YLR418C, strain cdc73, hits give low values 0.973 | locus YML016C, strain PPZ1, hits give low values 1 | locus YML032C, strain rad52, hits give low values 1 | locus YML120C, strain ndi1, hits give low values 1 | locus YML124C, strain tub3, hits give low values 0.998 | locus YMR058W, strain fet3, hits give low values 1.02 | locus YMR078C, strain ctf18, hits give low values 0.989 | locus YMR125W, strain sto1, hits give low values 0.998 | locus YMR129W, hits give low values 1.01 | locus YMR205C, strain PFK2, hits give low values 1.01 | locus YMR223W, strain ubp8, hits give low values 0.988 | locus YMR231W, strain pep5, hits give low values 0.962 | [13] 1.01 | locus YMR307W, strain GAS1, hits give low values 1.05 | locus YNL067W, strain RPL9B, hits give low values 1.01 | locus YNL071W, strain lat1, hits give low values 1.01 | locus YNL183C, strain NPR1, hits give low values 0.961 | locus YNL209W, strain ssb2, hits give low values 0.992 | locus YNL233W, strain BNI4, hits give low values 1.02 | locus YNL248C, strain rpa49, hits give low values 1 | locus YNL250W, strain rad50, hits give low values 1.01 | locus YNL271C, strain bni1, hits give low values 1 | locus YNL298W, strain CLA4, hits give low values 0.995 | locus YNL307C, strain MCK1, hits give low values 0.995 | locus YNL322C, strain KRE1 (second series), hits give low values 0.992 | locus YNR049C, strain mso1, hits give low values 1 | locus YNR052C, strain pop2, hits give low values 0.995 | locus YOL006C, strain TOP1, hits give low values 1 | locus YOL012C, strain htz1 0.751 | locus YOL147C, strain pex11, hits give low values 0.996 | locus YOR001W, strain rrp6, hits give low values 0.979 | locus YOR061W, strain CKA2, hits give low values 1 | locus YOR069W, strain VPS5, hits give low values 0.999 | locus YOR070C, strain gyp1, hits give low values 1.01 | locus YOR080W, strain dia2, hits give low values 0.981 | locus YOR083W, strain WHI5, hits give low values 1.01 | locus YOR106W, strain vam3, hits give low values 1 | locus YOR136W, strain idh2, hits give low values 0.991 | locus YOR144C, strain elg1, hits give low values 0.99 | locus YOR184W, strain ser1, hits give low values 0.999 | locus YOR231W, strain MKK1, hits give low values 0.978 | locus YOR265W, strain rbl2, hits give low values 0.993 | locus YOR270C, strain vph1, hits give low values 1.04 | locus YOR290C, strain snf2, hits give low values 1 | locus YOR316C, strain cot1, hits give low values 1 | locus YPL051W, strain arl3, hits give low values 0.977 | [14] 1.01 | locus YPL078C, strain atp4, hits give low values 1 | locus YPL106C, strain sse1, hits give low values 0.975 | locus YPL240C, strain hsp82, hits give low values 0.997 | [15] 1.01 | locus YPL256C, strain CLN2, hits give low values 0.957 | locus YPR119W, strain clb2, hits give low values 0.995 | locus YPR141C, strain kar3, hits give low values 1.01 | locus YPR163C, strain tif3, hits give low values 1 | locus YPR167C, strain met16, hits give low values 0.995 | strain wtn01, hits give low values 0.993
